This passage reports growth results from PubChem BioAssay (NCI).

This is part of a sample that, as a whole, favours compounds with a hit. Of some 83,000 tested, about 20% had one in any assay.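 48-hour exposure, single concentration, 96-well plates; percent growth endpoint where 0 means no net growth. Active: below 10.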 Unmarked numbers belong to inactive results. Calls of active or inactive are those of the source.

The first assay has as its system T-47D breast. As to the kind of experiment: NCI-60 one-dose screen, 48 h (100 = growth as untreated, 0 = no growth, -100 = all killed). Conditions: 10 µM unless noted.
As to `CC(C)(CO)N(CCO)CCO`, the growth is 112%.
The same measure, in the same setting: with `CCCCCCCCn1ccc2cc(NC(=O)Cn3cc(CN4CCCCCC4)nn3)ccc21` the figure was -47.4% (active).
On the same count and under the same terms, with `COc1cc2cc(Oc3ccc(NC(=O)Nc4ccccc4)cc3)c(C)nc2cc1OCCN1CCCCC1` the figure was 88%.
On the same count and under the same terms, as for `CN1CCN(CCCOC(=O)c2c3c(n4ccccc24)C(=O)c2ncccc2C3=O)CC1`, the figure is 47.6%.
As for `Cc1ccc2[nH]c(-c3ccc(S(C)(=O)=O)cc3)c(/C=N/N=C(N)N)c2c1`, the growth is 67.8%.
Still for that read-out and setting: as for `COc1ccc(C/C(C)=C(\c2ccc(O)cc2)c2ccc(OCCN3CCCC3)cc2)cc1`, the figure is 73.3%; as for `CC1(C)C2CC=C(/C=N/NC(=O)C3CCC(=O)N3)C1C2` (stereo not given), 107%; as for `COc1ccc2cc(-c3ccc(-c4ccc(C(=N)N)s4)s3)ccc2c1`, -9.45% (active).
Turning to `Cc1nc2sc(C(=O)Nc3ccccc3)c(N)c2cc1C(=O)/C=C/c1ccccc1`, the growth was 1.62% (active).
The same measure, in the same setting: with `O=C1/C(=C/c2ccc(C(F)(F)F)cc2)COc2ccc(O)cc21` the figure was 78%; with `Cc1[nH]c(C(=O)Nc2ccc(C(N)=O)cc2NC(C)C)c(Cl)c1Cl`, 82.6%; with `Oc1c(CN2CCCC2)cc(COCc2ccccc2)c2cccnc12`, 5.66% (active).
On to `CCCCCCCC/C=C\CCCCCCCCOc1ccccc1CC(=O)NCC[N+]1(C)CCCCC1`, for which the growth is 59.9%.
Still for that read-out and setting: with `O=C1Nc2ccc(F)cc2/C1=C\c1nc(-c2ccccc2F)n2ccccc12` the figure was 88%.
On the same count and under the same terms, with `CN(C)Cc1ccc(C(=O)Nc2ccc3ncnc(Nc4ccc(Oc5cccc(F)c5)c(Cl)c4)c3c2)cc1` the figure was 10%; with `CCNC(=O)Oc1ccc(/C(=C(/C)Cc2ccc(OC)cc2)c2ccc(OCCN3CCCC3)cc2)cc1`, 42.7%.
As to `Cc1cscc(C)c1=S`, the growth was 96%.
In the case of `CC(=O)N/C(=C1/OC(C(O)C(O)C(O)CO)CN1C)[P+](c1ccccc1)(c1ccccc1)c1ccccc1` (stereo not given), the growth is 103%.
Still for that read-out and setting: as for `COC(=O)c1c2c(n3ccc(C)cc13)C(=O)c1ccccc1C2=O`, the figure is 82%; as for `COc1cc2nc(Nc3cccc(F)c3)nc(Nc3cc(C)[nH]n3)c2cc1OC`, -45.8% [20 µM] (active); as for `CC1=CCC[C@@H]2C1(C)CC[C@H](C)[C@@]2(C)CC1=CC(=O)C(SC(C)(C)C)=CC1=O` (stereo not given in full), -11.8% (active).
Same read-out and setting: as for `O=C(/C=C/c1cccc(Cl)c1)c1cccc(OCCCCOc2cccc(C(=O)/C=C/c3cccc(Cl)c3)c2)c1`, the figure is 75.8%; as for `CCCNc1nc2ccccc2c2c(=O)c3cccc(Cl)c3sc12`, 51.8%; as for `COc1cccc(Nc2ccnc3[nH]c4ccc([N+](=O)[O-])cc4c23)c1`, 41.8%.
The same measure, in the same setting: with `CCOC(=O)CSc1nc2sc3c(c2c(=O)n1-c1ccc([N+](=O)[O-])cc1)CCCCC3` the figure was 76.7%.
With `COc1cccc2c(N=NC(=O)c3ccc(S(N)(=O)=O)cc3)c(O)[nH]c12`, the growth is 92.9%.
Same read-out and setting: as for `Clc1nccc2c(-c3csc(-c4c[nH]c5ccccc45)n3)c[nH]c12`, the figure is 37%; as for `COc1cc(/C=N/Nc2ccccc2F)cc(OC)c1OC`, 67.7%; as for `COc1ccc2c(c1)c(-c1nc(-c3cn(C)c4ncccc34)cs1)cn2CCO`, 10.1%.
On the same count and under the same terms, with `CS(=O)(=O)Cc1cnc(C2OCCO2)s1` the figure was 129%; with `COc1ccc(Nc2ncc(C(N)=O)c(NCCCNC(=O)C3CCC3)n2)cc1`, 102%.
Still for that read-out and setting: with `N#C/C(=C\c1ccc(-c2ccc(Cl)cc2)o1)c1ccc(Cl)cc1` the figure was 51.2%; with `COc1cc(C(=O)/C=C/c2c(-c3cccs3)nc3ccccn23)cc(OC)c1OC`, 18.2%.
As to `Fc1ccc(CNc2c3ccccc3nc3ccccc23)cc1`, the growth is 31.1%.
Regarding `COc1cc(Nc2c3ccc(Cl)cc3nc3ccc(OC)cc23)c2ncccc2c1`, the growth was 48.6%.
`COc1cc(C2Cc3ncccc3-c3[nH]c(=O)c4cccnc4c32)cc(OC)c1OC` (stereo not given): the growth was 45.6%.
Same read-out and setting: as for `CCc1ccc(CCC(=O)Nc2ncc(Cc3ccc(Cl)cc3)s2)o1`, the figure is 37%; as for `N#Cc1c(-c2ccccc2)nc2c(c(-c3ccccc3)nn2-c2ccccc2)c1-c1ccc(N2CCOCC2)cc1`, 96.7%; as for `COc1ccc(NC(=O)c2ccc(C(=O)Nc3ccc(OC)cc3OC)cc2)c(OC)c1`, 71.9%.
Same read-out and setting: with `CCN=C1C=CC(=C(c2ccc(N(C)C)cc2)c2ccc(N(C)C)cc2)c2ccccc21` the figure was -22.8% (active).

A further assay relates to BT-549 breast. Described as above. To be noted: 10 µM unless noted.
For `CC(C)(CO)N(CCO)CCO`, the growth is 101%.
Same read-out and setting: as for `CCCCCCCCn1ccc2cc(NC(=O)Cn3cc(CN4CCCCCC4)nn3)ccc21`, the figure is 96.8%.
For `COc1cc2cc(Oc3ccc(NC(=O)Nc4ccccc4)cc3)c(C)nc2cc1OCCN1CCCCC1`, the growth was 86.8%.
As to `CN1CCN(CCCOC(=O)c2c3c(n4ccccc24)C(=O)c2ncccc2C3=O)CC1`, the growth was 24.9%.
The same measure, in the same setting: as for `Cc1ccc2[nH]c(-c3ccc(S(C)(=O)=O)cc3)c(/C=N/N=C(N)N)c2c1`, the figure is 76.9%; as for `COc1ccc(C/C(C)=C(\c2ccc(O)cc2)c2ccc(OCCN3CCCC3)cc2)cc1`, 110%.
The same measure, in the same setting: with `CC1(C)C2CC=C(/C=N/NC(=O)C3CCC(=O)N3)C1C2` (stereo not given) the figure was 105%.
The same measure, in the same setting: as for `COc1ccc2cc(-c3ccc(-c4ccc(C(=N)N)s4)s3)ccc2c1`, the figure is 98.6%; as for `Cc1nc2sc(C(=O)Nc3ccccc3)c(N)c2cc1C(=O)/C=C/c1ccccc1`, -7.07% (active).
As for `O=C1/C(=C/c2ccc(C(F)(F)F)cc2)COc2ccc(O)cc21`, the growth is 72.8%.
As to `Cc1[nH]c(C(=O)Nc2ccc(C(N)=O)cc2NC(C)C)c(Cl)c1Cl`, the growth was 93%.
On the same count and under the same terms, as for `Oc1c(CN2CCCC2)cc(COCc2ccccc2)c2cccnc12`, the figure is 27.2%.
As to `CCCCCCCC/C=C\CCCCCCCCOc1ccccc1CC(=O)NCC[N+]1(C)CCCCC1`, the growth is 47.9%.
Same read-out and setting: as for `O=C1Nc2ccc(F)cc2/C1=C\c1nc(-c2ccccc2F)n2ccccc12`, the figure is 102%; as for `CN(C)Cc1ccc(C(=O)Nc2ccc3ncnc(Nc4ccc(Oc5cccc(F)c5)c(Cl)c4)c3c2)cc1`, 80.2%.
Still for that read-out and setting: as for `CCNC(=O)Oc1ccc(/C(=C(/C)Cc2ccc(OC)cc2)c2ccc(OCCN3CCCC3)cc2)cc1`, the figure is 85.9%; as for `Cc1cscc(C)c1=S`, 99.7%.
The same measure, in the same setting: with `CC(=O)N/C(=C1/OC(C(O)C(O)C(O)CO)CN1C)[P+](c1ccccc1)(c1ccccc1)c1ccccc1` (stereo not given) the figure was 102%; with `COC(=O)c1c2c(n3ccc(C)cc13)C(=O)c1ccccc1C2=O`, 69.7%; with `COc1cc2nc(Nc3cccc(F)c3)nc(Nc3cc(C)[nH]n3)c2cc1OC`, -83.8% [20 µM] (active).
Take `CC1=CCC[C@@H]2C1(C)CC[C@H](C)[C@@]2(C)CC1=CC(=O)C(SC(C)(C)C)=CC1=O` (stereo not given in full): the growth is 80.5%.
Same read-out and setting: with `O=C(/C=C/c1cccc(Cl)c1)c1cccc(OCCCCOc2cccc(C(=O)/C=C/c3cccc(Cl)c3)c2)c1` the figure was 92.6%; with `CCCNc1nc2ccccc2c2c(=O)c3cccc(Cl)c3sc12`, 99%; with `COc1cccc(Nc2ccnc3[nH]c4ccc([N+](=O)[O-])cc4c23)c1`, 80.3%.
In the case of `CCOC(=O)CSc1nc2sc3c(c2c(=O)n1-c1ccc([N+](=O)[O-])cc1)CCCCC3`, the growth is 97.2%.
Still for that read-out and setting: with `COc1cccc2c(N=NC(=O)c3ccc(S(N)(=O)=O)cc3)c(O)[nH]c12` the figure was 94.3%; with `Clc1nccc2c(-c3csc(-c4c[nH]c5ccccc45)n3)c[nH]c12`, 65.7%; with `COc1cc(/C=N/Nc2ccccc2F)cc(OC)c1OC`, 96%.
The same measure, in the same setting: as for `COc1ccc2c(c1)c(-c1nc(-c3cn(C)c4ncccc34)cs1)cn2CCO`, the figure is 76.9%; as for `CS(=O)(=O)Cc1cnc(C2OCCO2)s1`, 97.6%; as for `COc1ccc(Nc2ncc(C(N)=O)c(NCCCNC(=O)C3CCC3)n2)cc1`, 24.5%.
Still for that read-out and setting: with `N#C/C(=C\c1ccc(-c2ccc(Cl)cc2)o1)c1ccc(Cl)cc1` the figure was 79.5%.
For the compound `COc1cc(C(=O)/C=C/c2c(-c3cccs3)nc3ccccn23)cc(OC)c1OC`, the growth is -16.9% (active).
As to `Fc1ccc(CNc2c3ccccc3nc3ccccc23)cc1`, the growth was 80.7%.
Still for that read-out and setting: with `COc1cc(Nc2c3ccc(Cl)cc3nc3ccc(OC)cc23)c2ncccc2c1` the figure was 56.2%; with `COc1cc(C2Cc3ncccc3-c3[nH]c(=O)c4cccnc4c32)cc(OC)c1OC` (stereo not given), 40.6%; with `CCc1ccc(CCC(=O)Nc2ncc(Cc3ccc(Cl)cc3)s2)o1`, 61.3%.
Same read-out and setting: as for `N#Cc1c(-c2ccccc2)nc2c(c(-c3ccccc3)nn2-c2ccccc2)c1-c1ccc(N2CCOCC2)cc1`, the figure is 99.8%.
In the case of `COc1ccc(NC(=O)c2ccc(C(=O)Nc3ccc(OC)cc3OC)cc2)c(OC)c1`, the growth was 43.6%.
With `CCN=C1C=CC(=C(c2ccc(N(C)C)cc2)c2ccc(N(C)C)cc2)c2ccccc21`, the growth is -35.2% (active).
